In PubChem BioAssay:
The source made the active and inactive calls. Unless noted, the rule behind the calls is not given here.

Key:
[1] = test system: Wnt5a (protein binding on small-molecule microarray); assay: Wnt5a binders on small-molecule microarray, primary screen, biophysical, 635/667 nm fluorescence (AID 1142); conditions: 635 nm fluorescence, higher = more signal;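 note: fluorescence read at 667 nm with signal to noise per printed feature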
[2] = cell viability in Huh7 cells, primary screen, cytotoxicity control for HCV replication inhibitor project, CellTiter-Glo luminescence, basal, 48 h (AID 1143); conditions: Huh7 HCV replicon, higher = more signal, called active from +8 up or from −8 down;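 note: Huh7 hepatoma cells carrying a hepatitis C replication reporter with no stimulus; test concentration not given here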
[3] = P. aeruginosa biofilm formation inhibitors, primary screen, PAO1 strain, BacTiter-Glo luminescence, LB-PBS (AID 1144); conditions: 12 h, higher = more signal
[4] = CREB reporter modulators without forskolin, primary screen, cell-based, PC12, CRE-LacZ reporter, unstimulated (AID 1145); conditions: no forskolin, luminescence, 4.5 h, higher = more signal, called active from +8 up or from −8 down
[5] = CREB reporter modulators under forskolin, primary screen, cell-based, PC12, CRE-LacZ reporter, forskolin-stimulated (AID 1146); conditions: luminescence, 4.5 h, higher = more signal, called active from +8 up or from −8 down;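 note: PC12 cells with 6xCRE LacZ reporter stimulated by forskolin 10 µM; beta-galactosidase reporter signal reflecting CREB driven transcription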
[6] = molecular target: Streptavidin (Streptomyces avidinii) (UniProt P22629); assay: streptavidin binders on small-molecule microarray, primary screen, artefact control for SMM compound annotation, biophysical, 635/667 nm fluorescence (AID 1147); conditions: streptavidin binding, higher = more signal;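 note: signal reflects streptavidin binding to arrayed compounds as a control protein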
Streptavidin (Streptomyces avidinii), sequence (P22629 whole entry, looked up): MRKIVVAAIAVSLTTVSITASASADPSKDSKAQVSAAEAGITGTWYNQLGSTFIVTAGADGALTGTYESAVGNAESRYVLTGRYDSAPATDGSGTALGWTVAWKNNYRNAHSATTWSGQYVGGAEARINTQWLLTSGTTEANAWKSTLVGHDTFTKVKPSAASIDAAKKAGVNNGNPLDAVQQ

[7] = small-molecule binders of probe aInhba, primary screen, biochemical, small-molecule microarray, 635/667 nm fluorescence (AID 1148); conditions: higher = more signal;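 note: score merges 667nm spot fluorescence with signal-to-noise for antibody binding to printed compounds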
[8] = molecular target: Torsin-1A (Homo sapiens) (UniProt O14656); assay: torsin A binders from cell lysate, primary screen, small-molecule microarray, wild-type, 635/667 nm (AID 1149); conditions: COS7 hTOR1A-WT lysate, 635 nm fluorescence, higher = more signal
Torsin-1A (Homo sapiens), sequence (O14656 whole entry, looked up): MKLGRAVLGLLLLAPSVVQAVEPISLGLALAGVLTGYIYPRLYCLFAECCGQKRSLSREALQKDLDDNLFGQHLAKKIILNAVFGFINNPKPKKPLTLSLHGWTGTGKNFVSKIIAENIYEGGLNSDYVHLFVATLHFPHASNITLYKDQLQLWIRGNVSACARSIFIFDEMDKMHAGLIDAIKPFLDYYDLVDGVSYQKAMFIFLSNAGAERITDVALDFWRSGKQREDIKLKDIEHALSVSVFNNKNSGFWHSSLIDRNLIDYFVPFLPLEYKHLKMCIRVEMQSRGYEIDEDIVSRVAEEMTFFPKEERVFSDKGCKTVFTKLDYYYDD

[9] = molecular target: Torsin-1A (Homo sapiens) (UniProt O14656); assay: small-molecule binders of mutant TOR1A in lysate, primary screen, cell lysate, small-molecule microarray, COS7 lysate, 635/667 nm fluorescence (AID 1150); conditions: COS7 hTOR1A mutant lysate, 635 nm fluorescence, higher = more signal;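 note: score pools 667 nm emission and signal to noise measuring lysate protein binding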
[10] = test system: Sonic hedgehog protein (Shh); assay: small-molecule binders of Shh protein, primary screen, biochemical, small-molecule microarray, 635/667 nm fluorescence (AID 1151); conditions: small-molecule microarray binding, 635 nm fluorescence; higher = more signal;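 note: Shh protein binding to compounds spotted on small-molecule microarray slides; score combines spot fluorescence intensity with signal-to-noise across triplicate slides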
[11] = E. coli DRC41 culture turbidity changes, primary screen, E. coli filamentation inducer project, strain DRC41, OD650, 48 h (AID 1152);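 note: E. coli MC1000 strain DRC41 lacking acrAB efflux pump and sulA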; conditions: E. coli DRC41 (acrAB sulA), higher = more signal, called active from +8 up or from −8 down
[12] = small-molecule binders of probe aLefty1, primary screen, biochemical, small-molecule microarray, 635/667 nm fluorescence (AID 1153); conditions: higher = more signal;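 note: score merges spot fluorescence with signal-to-noise ratio from the scanned slide images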
[13] = PSAC antagonists in infected red cells, primary screen, cell-based, P. falciparum Indochina, OD700, 1 h (AID 1154); conditions: P. falciparum Indochina infected RBC osmotic lysis, higher = more signal, called active from +8 up or from −8 down
[14] = PSAC antagonists in infected red cells, primary screen, cell-based, P. falciparum Indochina, OD700, 2 h (AID 1155);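 note: lysis reports solute entry through the parasite surface anion channel PSAC; channel blockers reduce lysis of infected cells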; conditions: P. falciparum Indochina infected erythrocytes, osmotic lysis OD700; higher = more signal, called active from +8 up or from −8 down
[15] = osmotic lysis modulators in infected erythrocytes, primary screen, PSAC antagonist project, cell-based, P. falciparum Indochina, OD700, 3 h (AID 1156); conditions: higher = more signal, called active from +8 up or from −8 down
[16] = PSAC antagonists in infected red cells, primary screen, cell-based, P. falciparum Indochina, OD700, 18 h (AID 1157); conditions: P. falciparum Indochina infected erythrocytes, osmotic lysis OD700, 18 h; higher = more signal, called active from +8 up or from −8 down
[17] = modulators of S6 phosphorylation in cells, primary screen, cell-based, A549, cytoblot, luminescence, serum-stimulated (AID 1158); conditions: A549 phospho-S6 cytoblot, 5 h, higher = more signal;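 note: serum-stimulated A549 lung adenocarcinoma cells; signal is phosphorylated S6 detected by cytoblot immunostaining with HRP secondary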
[18] = molecular target: NADPH oxidase 2 (Homo sapiens) (UniProt P04839); assay: NOX2-dependent H2O2 signal modulators, primary screen, NOX inhibitor project, cell-based, HEK293-NOX2, PMA-stimulated, Amplex Red fluorescence (AID 1159); conditions: 45 min, higher = more signal, called active from +8 up or from −8 down; note: test concentration not given here
NADPH oxidase 2 (Homo sapiens), sequence (P04839 whole entry, looked up): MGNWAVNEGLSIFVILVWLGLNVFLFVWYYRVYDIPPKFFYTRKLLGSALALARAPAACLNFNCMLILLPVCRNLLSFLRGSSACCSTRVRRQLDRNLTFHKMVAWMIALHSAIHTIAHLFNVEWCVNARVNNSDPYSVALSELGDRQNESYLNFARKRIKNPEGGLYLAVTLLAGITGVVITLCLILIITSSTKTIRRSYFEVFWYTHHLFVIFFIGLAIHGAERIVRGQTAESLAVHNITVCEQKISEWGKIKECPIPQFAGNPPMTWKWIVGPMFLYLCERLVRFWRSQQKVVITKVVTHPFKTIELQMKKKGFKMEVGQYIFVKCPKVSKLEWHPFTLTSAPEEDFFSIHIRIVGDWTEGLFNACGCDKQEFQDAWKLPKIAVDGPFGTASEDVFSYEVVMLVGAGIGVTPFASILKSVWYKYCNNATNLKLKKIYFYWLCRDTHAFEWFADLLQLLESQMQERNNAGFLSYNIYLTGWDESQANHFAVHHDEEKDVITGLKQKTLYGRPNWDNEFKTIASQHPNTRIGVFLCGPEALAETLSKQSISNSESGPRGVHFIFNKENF

[19] = molecular target: NADPH oxidase 4 (Homo sapiens) (UniProt Q9NPH5); assay: NOX4-dependent H2O2 signal modulators, primary screen, NOX inhibitor project, cell-based, HEK293-NOX4, tetracycline-induced, Amplex Red fluorescence (AID 1160); conditions: 45 min, higher = more signal, called active from +8 up or from −8 down
NADPH oxidase 4 (Homo sapiens), sequence (Q9NPH5 whole entry, looked up): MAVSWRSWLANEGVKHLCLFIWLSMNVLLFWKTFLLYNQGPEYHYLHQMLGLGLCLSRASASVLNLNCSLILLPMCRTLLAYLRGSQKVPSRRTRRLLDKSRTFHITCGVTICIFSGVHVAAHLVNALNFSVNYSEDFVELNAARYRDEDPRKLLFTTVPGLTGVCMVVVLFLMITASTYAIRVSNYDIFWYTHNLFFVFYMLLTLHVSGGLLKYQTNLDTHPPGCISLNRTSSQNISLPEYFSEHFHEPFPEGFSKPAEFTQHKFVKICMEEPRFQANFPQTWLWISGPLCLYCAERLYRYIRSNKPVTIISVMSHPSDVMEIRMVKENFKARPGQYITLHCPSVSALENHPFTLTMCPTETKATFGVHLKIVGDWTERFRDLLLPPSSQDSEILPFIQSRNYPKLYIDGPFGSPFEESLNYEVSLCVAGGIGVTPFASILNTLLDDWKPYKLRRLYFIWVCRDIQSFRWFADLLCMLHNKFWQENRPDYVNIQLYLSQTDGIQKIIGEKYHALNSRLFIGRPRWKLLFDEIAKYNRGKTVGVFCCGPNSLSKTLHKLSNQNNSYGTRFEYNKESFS

[20] = molecular target: NADPH oxidase 5 (Homo sapiens) (UniProt Q96PH1); assay: NOX5-dependent H2O2 signal modulators, primary screen, NOX inhibitor project, cell-based, HEK293-NOX5, Amplex Red fluorescence (AID 1161); conditions: HEK293-NOX5, ionomycin, 45 min, higher = more signal
NADPH oxidase 5 (Homo sapiens), sequence (Q96PH1 whole entry, looked up): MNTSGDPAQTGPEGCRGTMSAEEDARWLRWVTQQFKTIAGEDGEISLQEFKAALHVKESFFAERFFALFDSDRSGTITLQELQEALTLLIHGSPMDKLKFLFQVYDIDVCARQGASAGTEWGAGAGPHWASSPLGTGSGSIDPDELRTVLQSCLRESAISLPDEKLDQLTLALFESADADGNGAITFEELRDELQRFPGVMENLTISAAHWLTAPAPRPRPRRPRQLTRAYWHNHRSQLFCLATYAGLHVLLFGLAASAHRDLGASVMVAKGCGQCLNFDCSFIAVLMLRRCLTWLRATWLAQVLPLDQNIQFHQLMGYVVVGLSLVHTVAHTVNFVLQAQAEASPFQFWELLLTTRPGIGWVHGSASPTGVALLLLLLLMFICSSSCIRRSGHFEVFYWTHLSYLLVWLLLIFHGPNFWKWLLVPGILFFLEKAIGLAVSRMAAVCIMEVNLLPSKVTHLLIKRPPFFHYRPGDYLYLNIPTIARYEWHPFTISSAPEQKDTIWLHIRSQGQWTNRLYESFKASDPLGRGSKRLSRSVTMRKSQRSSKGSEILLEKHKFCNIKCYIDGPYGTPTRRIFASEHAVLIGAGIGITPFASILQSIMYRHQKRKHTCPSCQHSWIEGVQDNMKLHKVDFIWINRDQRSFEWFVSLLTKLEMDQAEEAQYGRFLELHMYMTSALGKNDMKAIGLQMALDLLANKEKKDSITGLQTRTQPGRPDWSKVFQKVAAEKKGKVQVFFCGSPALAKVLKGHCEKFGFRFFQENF

Compound	composite z-score [1]	z-score [2]	z-score [3]	z-score [4]	z-score [5]	composite z-score [6]	composite z-score [7]	composite z-score [8]	composite z-score [9]	composite z-score [10]	z-score [11]	composite z-score [12]	z-score [13]	z-score [14]	z-score [15]	z-score [16]	z-score [17]	z-score [18]	z-score [19]	z-score [20]
CCCCCN1CC=CC23O[C@@H]4C=CCCOC(=O)C4[C@H]2C(=O)N(CCCCCO)[C@@H]3C1=O (stereo not given in full)	-0.619	0.477 (inactive)	-0.978 (inactive)	-0.895 (inactive)	-0.443 (inactive)	-0.729	-0.157	1.82	0.843	0.225	1.09 (inactive)	-0.0984	1.73 (inactive)	1.1 (inactive)	2.68 (inactive)	0.575 (inactive)	0.708	1.36 (inactive)	0.228 (inactive)	1.32
CCCC[C@@H]1C[C@H]1[C@@H](NC(=O)C(C)(C)C)c1ccc(C(F)(F)F)cc1	-0.96	-4.27 (inactive)	0.0317 (inactive)	0.201 (inactive)	1.44 (inactive)	0.0267	-0.0405	-0.49	-0.869	-1.7	-2.06 (inactive)	0.718	5.74 (inactive)	0.367 (inactive)	1.01 (inactive)	-1.37 (inactive)	2.6	-4.58 (inactive)	-4.44 (inactive)	-5.62
CC(C)C[C@@H]1NC(=O)[C@@H]2C[C@H](C(=O)O)[C@H](c3cccc(OCCO)c3)N2C1=O	0.64	-1.07 (inactive)	0.133 (inactive)	0.826 (inactive)	1.41 (inactive)	-0.811	-0.209	0.198	1.09	0.188	0.649 (inactive)	-0.0966	3.95 (inactive)	0.373 (inactive)	-0.917 (inactive)	0.0571 (inactive)	-0.129	1.34 (inactive)	0.663 (inactive)	2.01
COC(=O)[C@@]1(Cc2ccccc2)[C@H]2c3cc(C(=O)N(C)C)n(Cc4ccsc4Br)c3C[C@H]2CN1C(=O)c1ccccc1	0.211	-3.35 (inactive)	-0.166 (inactive)	0.58 (inactive)	0.751 (inactive)	1.09	0.0737	0.856	0.508	-1.21	-0.775 (inactive)	1.04	6.57 (inactive)	1.07 (inactive)	0.923 (inactive)	1.25 (inactive)	-0.259	-0.111 (inactive)	0.106 (inactive)	0.723
O=C(c1ccccc1)N1C(=O)[C@]2(COC(c3ccc(OCCCO)cc3)=N2)Cc2ccccc21	0.363	-3.03 (inactive)	-0.382 (inactive)	1.03 (inactive)	0.822 (inactive)	0.532	0.249	0.273	0.87	0.658	-0.788 (inactive)	0.638	27.1 (active)	17.8 (active)	3.39 (inactive)	1.35 (inactive)	-0.394	-0.0343 (inactive)	0.0715 (inactive)	-1.69
COc1ccc([Si](C)(C)[C@H]2[C@H](CC(=O)N3Cc4ccccc4C[C@H]3CO)O[C@@]3(C(=O)N(Cc4cccc(N5CCC5=O)c4)c4ccccc43)[C@@H]2C)cc1	0.512	-3.64 (inactive)	0.187 (inactive)	7.57 (inactive)	-0.86 (inactive)	-0.0369	0.0183	0.906	0.838	1.74	-0.372 (inactive)	-0.0536	5.46 (inactive)	1.63 (inactive)	0.011 (inactive)	1.09 (inactive)	-0.0301	-1.15 (inactive)	-0.95 (inactive)	-1.44
CCOC(=O)C[C@H]1[C@H](OC(=O)c2cc3ccccc3oc2=O)[C@@H](NC(=O)c2ccccc2)c2cc(OCCCO)ccc2N1C(=O)c1ccc2ccccc2n1	0.343	-0.468 (inactive)	0.594 (inactive)	9.1 (active)	-0.539 (inactive)	0.865	-0.0405	0.0356	0.611	0.954	0.0582 (inactive)	-0.0969	10.4 (active)	1.33 (inactive)	1.17 (inactive)	0.599 (inactive)	-0.253	0.543 (inactive)	0.43 (inactive)	1.44
COCCOC(=O)N1C(=O)[C@@]2(c3cc(C#Cc4ccc(OC)cc4)ccc31)[C@H](c1ccccc1OCCO)N1[C@H](c3ccccc3)[C@H](c3ccccc3)OC(=O)[C@H]1[C@@H]2C(=O)NC[C@H](O)c1ccccc1	0.609	-3.23 (inactive)	-0.436 (inactive)	-0.602 (inactive)	-0.0611 (inactive)	0.115	0.143	0.175	0.525	2.21	0.216 (inactive)	0.396	2.92 (inactive)	2.16 (inactive)	-0.76 (inactive)	0.804 (inactive)	-0.325	1.16 (inactive)	1.16 (inactive)	0.967
